Consider 50 molecules from PubChem BioAssay AID540317 (National Center for Advancing Translational Sciences (NCATS), 2011).

Screen size: about 390,000 compounds; about 2,200 (0.56%) were called active. Inconclusive results (about 3%) are left out. The call rests on the fitted dose curve; in most records, active means well fitted inhibition curve with a large enough effect; inconclusive means small, poorly fitted or top-dose-only effect; inactive means no such curve, though single readings can be large or run the other way. Shown is part of a subset that was picked to be rich in actives. Entries that show only a call come without a potency.
Potency means the concentration at half of the fitted maximal effect.

This test deals with Chromobox protein homolog 1 (Homo sapiens) (UniProt P83916). As to the kind of experiment: HTS for Inhibitors of HP1-beta Chromodomain Interactions with Methylated Histone Tails. Further: nearly all actives have a fitted effect of over 70% in size. To be noted: AlphaScreen HP1-beta / biotin-H3K9me3 peptide binding; series mostly up to 114 µM. An excerpt: As our understanding of epigenetics expands, it is becoming clear that players in this field are potential targets for drug development. This area of epigenetic therapy has established applications for the treatment of cancer and neurological diseases. We have been involved in this field for a number of years and have performed high-throughput screens to identify the first small molecule inhibitors of protein methyltransferases. These methyltransferases target multiple substrates, and thus regulate many arms of an epigenetic pathway. The methylation of different substrates often generates docking sites for effector proteins that harbor binding domains (chromo, tudor, PHD, MBT and ANK repeats). It has been proposed that the binding sites generated for different proteins by these post-translational modifcations mediate downstream effects on chromatin. Consistent with this theory, di- and tri-methylation of histone H3K9 facilitates the binding of heterochromatin protein HP1. The HP1 protein harbors a chromodomain that is responsible for the methyl-dependent interaction between HP1 and lysine 9 of histone H3. HP1 was first described in flies as a heterochromatin associated protein that can regulate gene silencing. It harbors a chromodomain that binds H3K9me3. In addition, it harbors a chromoshadow domain that interacts with a large number of proteins that are involved in heterochromatin formation and gene repression. There are three highly related HP1 isoforms. All three variants are associated with pericentric heterochromatin and it is not clear whether they have specific or redundant functions. MPP8 is also involved in the repression of gene in euchromatic regions (unpublished data) and like HP1 its chromodomain binds H3K9me3. MPP8 harbors an ankyrin repeat region that is likely involved in binding and recruiting interacting proteins with transcriptional repressive function, much like the chromoshadow domain of HP1 does. We hypothesize that by inhibiting specific protein-protein interactions we will be able to develop compounds that block a single arm of an epigenetic pathway. The specificity attained by blocking a single protein-protein interaction will be far greater than that attained by blocking the enzyme that regulates one of many interactions. Low-affinity protein-protein interactions (Kd in the single- to double-digit micromolar range) such as those discussed here have been very difficult to assay by traditional techniques such as fluorescence polarization or fluorescence resonance energy transfer. We have developed a sensitive chemiluminescence-based assay (Quinn, et al. 2009), which serves as the starting point for this project. The following is a validation assay to identify lead compounds that can block methyl-dependent protein-protein interactions (specifically HP1-beta), which can be used as probes to analyze these methyl-driven interactions and perhaps even developed into targeted epigenetic therapies. NIH Chemical Genomics Center [NCGC] NIH Molecular Libraries Probe Centers Network [MLPCN] MLPCN Grant: DA031087 Assay Submitter (PI): Mark Bedford, University of Texas, Medical Anderson Cancer Center, TX
Chain of Chromobox protein homolog 1 (Homo sapiens) (P83916 whole entry, looked up): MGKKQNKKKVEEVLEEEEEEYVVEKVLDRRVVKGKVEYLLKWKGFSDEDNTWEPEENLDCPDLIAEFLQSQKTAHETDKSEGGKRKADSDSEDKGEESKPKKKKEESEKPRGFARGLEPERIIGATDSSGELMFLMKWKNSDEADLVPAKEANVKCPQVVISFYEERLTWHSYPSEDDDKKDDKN
To each well, 2 uL of HP1-beta protein (final 50 nM) and 1 uL biotinylated histone peptide trimethylated at Lys9 [b-H3(1-18)K9me3] (final 50 nM) was added in 1x PBS buffer, pH 7.4, containing 0.01% Tween-20 using a nanoliter dispenser. Formation of a protein-peptide complex proceeded at room temperature for 30 min. A Kalypsys pin-tool was employed to transfer 23 nL of library compound solution in DMSO to each well. Aurintricarboxylic acid (ATA) was used as an intraplate control with a 12-point titration in duplicate. Following a 30 min incubation of the protein-peptide complex with compounds at room temperature, a mixture of 40 ug/mL each streptavidin-coated donor and nickel chelate acceptor AlphaScreen beads (final 10 ug/mL) was added in a 1 uL dispense for a final volume of 4 uL. […]
Background: Alpha assays give light when donor and acceptor beads are brought close together.
As to `COc1ccc(CCNC(=O)c2ccc(CSCc3ccc(C)cc3)o2)cc1OC`, the Potency result was “inactive”.

With `COc1cccc(-c2nc(CS(=O)(=O)CC(=O)N3CCN(c4cc(C)ccc4C)CC3)c(C)o2)c1`, the Potency entry is “inactive”.

Take `CCN(CC)Cc1nc2sc(C)c(C)c2c(=O)[nH]1`: the Potency result was “inactive”.

Consider `COC(=O)CCc1ccccc1S(=O)(=O)N(CCC(=O)OC)Cc1ccccc1`, for which the Potency entry was “inactive”.

As to `CCN1C(=O)c2ccccc2Sc2ccc(NC(=O)Cc3ccc(OC)cc3)cc21`, the Potency result was “inactive”.

In the case of `CCN(Cc1ccccc1)S(=O)(=O)c1ccc2c(c1)CCCN2C(C)=O`, the Potency result was “inactive”.

Take `O=C1C(Cl)=C(Oc2ccccc2)C(=O)c2ccccc21`: the Potency was 2 µM (active).

For the molecule `CCC(=O)Nc1cccc(C(=O)OCc2cc(=O)n3nc(CC)sc3n2)c1`, the Potency entry was “inactive”.

For `Cc1sc2nc(CC(N)=O)[nH]c(=O)c2c1-c1ccccc1`, the Potency result is “inactive”.

In the case of `CCOC(=O)c1cc(-c2ccc(OC)c(S(=O)(=O)Nc3ccc(OC)cc3OC)c2)on1`, the Potency result was “inactive”.

With `COc1cccc(CNC(=O)CCc2nc(-c3ccc(C)cc3)no2)c1`, the Potency entry was “inactive”.

Consider `COc1ccc(C2Nc3ccc(NC(=O)COC(C)=O)cc3C(=O)N2Cc2ccccc2)cc1COc1ccc(NC(C)=O)cc1` (stereo not given), for which the Potency result is “inactive”.

Take `CC(C)C12CN3CC(C(C)C)(CN(C1)C3c1ccc(OCc3ccccc3)cc1)C2=O` (stereo not given): the Potency entry is “inactive”.

Turning to `Cc1cccc(C)c1Nc1c(-c2ccccc2O)nc2ncccn12`, the Potency entry is “inactive”.

For the molecule `O=C(O)C1CCN(c2ccc([N+](=O)[O-])cc2[N+](=O)[O-])CC1`, the Potency result is “inactive”.

For the molecule `O=C(O)c1ccccc1N=N/C(=N/Nc1cc(S(=O)(=O)O)ccc1O)c1ccccc1`, the Potency was 10 µM (active).

Take `C=CS(=O)c1sc(Cl)c(N2CCOCC2)c1[N+](=O)[O-]` (stereo not given): the Potency was 44.7 µM (active).

In the case of `CCOC(=O)C1=C(CC)Nc2ccccc2N=C1N`, the Potency entry was “inactive”.

For `Cc1ccc(-c2nc(S(=O)(=O)c3ccc(C)cc3)c(N3CCCCCC3)o2)cc1`, the Potency result was “inactive”.

Take `COc1cc2c3c(c1)/C(=C1/SC(=S)NC1=O)C(=O)N3C(C)(C)C=C2C`: the Potency is 10 µM (active).

`CCN(CC)C(=O)CSc1nc2cc3c(cc2c(=O)n1CCCC(=O)NCc1ccc2c(c1)OCO2)OCO3`: the Potency result was “inactive”.

As to `COc1cccc(N2CC(NC(=O)/C=C\c3ccccc3)CC2=O)c1` (stereo not given), the Potency result was “inactive”.

As for `O=c1ccc2c(-c3ccccc3S(=O)(=O)O)c3ccc(O)c(O)c3oc-2c1O`, the Potency was 1 µM (active).

With `Cc1ccc(OCC(=O)Nc2ccc(Cl)c(-c3nc4ccccc4[nH]3)c2)cc1C`, the Potency result was “inactive”.

Regarding `O=C1C2C(c3ccccc3)CC=CC2C(c2ccoc2)N1Cc1ccccc1` (stereo not given), the Potency entry was “inactive”.

With `Cc1csc(Nc2ccc(Cl)cc2)[n+]1-c1ccc(Cl)cc1`, the Potency is 17.8 µM (active).

Regarding `Cc1ccc(NC(=O)C2CCN(S(=O)(=O)c3cc(-c4noc(C)n4)ccc3C)CC2)c(C)c1`, the Potency entry is “inactive”.

For the molecule `Brc1nc2ncnc(NCc3ccco3)c2[nH]1`, the Potency result is “inactive”.

Regarding `Cc1cccc(N2CCN(C(=O)c3ccc(Nc4nc5ccccc5n5nnnc45)cc3)CC2)c1C`, the Potency result is “inactive”.

`C=C1CCN(Cc2ccc(OC)cc2)S(=O)(=O)c2ccccc21`: the Potency result was “inactive”.

Consider `c1ccc(Cn2nnc3c(N4CCCCC4)ncnc32)cc1`, for which the Potency entry was “inactive”.

As to `COc1cc(C(=S)NCc2ccccc2)cc(Br)c1O`, the Potency was 7.94 µM (active).

For the molecule `COc1cccc(CNC(=O)C2CCC(CNS(=O)(=O)c3cccs3)CC2)c1` (stereo not given), the Potency result is “inactive”.

For the molecule `Cc1c(-c2nsc(NC(=O)c3cccc(Cl)c3)n2)nnn1-c1ccccc1C(F)(F)F`, the Potency entry is “inactive”.

For `Cc1ccc(Cl)cc1NC(=O)CN1CCN(S(=O)(=O)N2CCOCC2)CC1`, the Potency result is “inactive”.

Turning to `Cc1cc(NC(=O)CSc2ncc(C(=O)Nc3ccc(Cl)cc3)c(=O)n2C)no1`, the Potency entry is “inactive”.

Regarding `Cn1c(=O)c(=O)n(C)c2cc(S(=O)(=O)NCCc3ccccc3)ccc21`, the Potency result was “inactive”.

As for `COc1ccc(Cc2nc3ccc(C(=O)NCc4ccccc4C)cc3o2)cc1`, the Potency entry was “inactive”.

As to `COC(=O)c1ccccc1NC(=O)Cn1c(=O)n(-c2cccc(C(F)(F)F)c2)c(=O)c2c(C)c(C)sc21`, the Potency entry is “inactive”.

For `Nc1ccc2[nH]c(=S)sc2c1`, the Potency is 28.2 µM (active).

Regarding `COc1ccc(NC(=O)N2CCCC(C(=O)Nc3ccccc3OC)C2)cc1` (stereo not given), the Potency entry is “inactive”.

On to `O=C(Nc1cccc2cccnc12)c1cccc2c(Br)cccc12`, for which the Potency result is “inactive”.

In the case of `Cc1cc([N+](=O)[O-])c(N2CCC[C@@H]2C(=O)O)c([N+](=O)[O-])c1`, the Potency result is “inactive”.

Take `CCOC(=O)N1CCc2c(sc3c2c(=O)n(-c2ccc(CC)cc2)c(=O)n3C)C1`: the Potency entry was “inactive”.

On to `COc1ccc(NC(=O)CSc2nccn2Cc2ccc3c(c2)OCO3)cc1`, for which the Potency entry is “inactive”.

For `C=C1CCN(C(CC(C)C)C(=O)NCc2cc(OC)c(OC)c(OC)c2)S(=O)(=O)c2ccccc21` (stereo not given), the Potency result is “inactive”.

Regarding `Cc1ccc(C)c(N2CCN(c3ccc4cc(S(=O)(=O)N5CCC(C)CC5)ccc4n3)CC2)c1`, the Potency entry was “inactive”.

Turning to `O=C(CN1CCCCCC1)Nc1ccc(Br)cc1[N+](=O)[O-]`, the Potency is 50.1 µM (active).

On to `CCc1c(C)sc(NC(=O)C2c3ccccc3Oc3ccccc32)c1C(=O)OC(C)C`, for which the Potency entry is “inactive”.

On to `CC(=O)Nc1ccc(S(=O)(=O)N2CCCC2C(=O)O)cc1` (stereo not given), for which the Potency result was “inactive”.
